Measurements published in ChEMBL document CHEMBL4513146, “CO-ADD screening of Karazin Kharkiv National University (Ukraine) compounds”.
Measured potencies and affinities stand elsewhere.

Legend:
[1] = system: Klebsiella pneumoniae; details: Concentration 32 ug.mL-1;; ASSAY_TEST Inhibition of Bacterial Growth; detection method Absorption (OD600); MEDIA CAMHB; plate type 384well; NBS; CORNING #3640; time 18 hr
[2] = system: Candida albicans; details: Concentration 32 ug.mL-1; ASSAY_TEST Inhibition of Fungal Growth; detection method Absorption (OD530)
[3] = system: Cryptococcus neoformans; details: Concentration 32 ug.mL-1; ASSAY_TEST Inhibition of Fungal Growth; detection method Resazurin; Absorption (OD600-OD570); plate type 384well; NBS; CORNING #3640

| SMILES | Inhibition [1] | Inhibition [2] | Inhibition [3] |
| --- | --- | --- | --- |
| Cc1ccc(Cl)cc1N1CCN(C(=O)CCc2nnc3c4cc(-c5ccccc5)nn4ccn23)CC1 | 5.47% | 0.3% | -6.62% |
| Cc1ccc(NC(=O)c2ccc3nnc(SCC(=O)Nc4ccc(Br)cc4)n3c2)cc1 | 8.72% | 1.55% | -17.05% |
| COc1cc(NC(=O)Cn2nc3ccc(SC(C)C)nn3c2=O)cc(OC)c1 | 4.22% | 10.99% | -7.98% |
| COc1cccc(-n2ccn3c(SCC(=O)c4cc(C)c(C)cc4C)nnc3c2=O)c1 | 11.25% | 2.17% | -10.44% |
| CCOc1ccc(C(=O)CSc2nnc3c(=O)n(-c4ccc(C)c(C)c4)ccn23)cc1 | 1.39% | 10.64% | -7.55% |
| Cc1ccc(NC(=O)Cn2nc3ccc(-c4ccc(Cl)cc4)nn3c2=O)cc1F | 2.59% | -1.16% | -2.55% |
| O=c1n(Cc2cccc(C(F)(F)F)c2)nc2c(S(=O)(=O)N3CCCC3)cccn12 | 13.65% | 1.01% | -8.52% |
| O=S(=O)(c1ccc2nncn2c1)N(Cc1cccc(F)c1)c1ccc2c(c1)OCCO2 | 10.4% | 1.26% | -5.06% |
| Cc1ccccc1NC(=O)Cn1nc2c(SC3CCCCC3)nccn2c1=O | 5.55% | -0.37% | -26.02% |
| CCOc1ccc(N(Cc2ccccc2)S(=O)(=O)c2ccc3nncn3c2)cc1 | 6.93% | 2.75% | -0.95% |
| CC(C)CCn1c(=O)c2sccc2n2c(=O)n(CCOc3ccccc3)nc12 | 15.26% | 12.41% | -11.28% |
| COc1ccc(CCn2c(=O)c3sccc3n3c(=O)n(Cc4ccccc4Cl)nc23)cc1OC | 5.53% | -1.24% | -27.91% |
| Cc1ccc(-n2ccn3c(SCC#N)nnc3c2=O)cc1C | 10.69% | 1.05% | -5.76% |
| Cc1cc(C)c(NC(=O)Cn2nc3c4cc(-c5ccc(C)c(C)c5)nn4ccn3c2=O)c(C)c1 | 5.52% | -0.89% | -17.51% |
| CCOc1ccc(NC(=O)Cn2nc3c(Oc4cccc(OC)c4)nccn3c2=O)cc1 | 14.7% | 3.56% | -8.08% |
| Cc1ccccc1N1CCN(c2nccn3c(=O)n(CC(=O)NCc4ccc(Cl)cc4)nc23)CC1 | 7.17% | 45.71% | -4.38% |
| Cc1cc(C)c(NC(=O)Cn2nc3n(C)c(=O)c4c(c(-c5ccccc5)cn4C)n3c2=O)c(C)c1 | 4.68% | 0.24% | -1.33% |
| COc1cccc(-n2ccn3c(SCc4ccc(F)cc4)nnc3c2=O)c1 | 3.28% | 1.89% | -13.93% |
| COC(=O)c1ccccc1NC(=O)Cn1nc2c(SC3CCCCC3)nccn2c1=O | 12.08% | 1.97% | -21.3% |
| Cc1ccc(C(=O)CSc2nnc3c(=O)n(-c4ccc(F)cc4)ccn23)c(C)c1 | 5.21% | 2.78% | -8.55% |
| CC(C)(C)OC(=O)CN(c1ccc2c(c1)OCCO2)S(=O)(=O)c1ccc2nncn2c1 | 11.52% | 1.39% | -8.21% |
| Cc1cccc(N(Cc2ccccc2)S(=O)(=O)c2cccn3c(C)nnc23)c1 | 11.16% | 8.73% | -3.61% |
| O=c1c2nnc(SCc3ccccc3)n2ccn1-c1ccc(Br)cc1 | 7.85% | 5.19% | -7.93% |
| Cc1ccc(NC(=O)Cn2nc3c(Oc4ccccc4C)nccn3c2=O)cc1F | 11.18% | -0.61% | -11.02% |
| CCCc1nnc2c(=O)n(CC(=O)Nc3ccc(Cl)c(Cl)c3)c3ccccc3n12 | 5.7% | 0.11% | -14.21% |
| CCc1ccc(Cn2c(=O)c3sccc3n3c(=O)n(Cc4c(F)cccc4Cl)nc23)cc1 | 5.71% | 1.83% | -25.59% |
| Cc1ccccc1Oc1nc2ccccc2n2c(=O)n(CC(=O)Nc3cccc(C(F)(F)F)c3)nc12 | 12.65% | 1.53% | -23.54% |
| COc1cccc(-n2ccn3c(SCC(=O)c4ccc(C)cc4C)nnc3c2=O)c1 | 16.45% | 4.51% | -10.37% |
